Experiments:
Assay in all cases: log2 ratio of Biotin-Ahx-Ub-VS probe labelling (fragment/DMSO); higher = less target engagement (more negative = stronger competition), active = hit call of the paper (q ≤ 0.05, log2 ratio ≤ -1)
Conditions in all cases: compound concentration: 200 uM; treatment time: 3 h
[1] = molecular target: T1, USP19 (UniProt O94966)
T1 sequence (whole entry): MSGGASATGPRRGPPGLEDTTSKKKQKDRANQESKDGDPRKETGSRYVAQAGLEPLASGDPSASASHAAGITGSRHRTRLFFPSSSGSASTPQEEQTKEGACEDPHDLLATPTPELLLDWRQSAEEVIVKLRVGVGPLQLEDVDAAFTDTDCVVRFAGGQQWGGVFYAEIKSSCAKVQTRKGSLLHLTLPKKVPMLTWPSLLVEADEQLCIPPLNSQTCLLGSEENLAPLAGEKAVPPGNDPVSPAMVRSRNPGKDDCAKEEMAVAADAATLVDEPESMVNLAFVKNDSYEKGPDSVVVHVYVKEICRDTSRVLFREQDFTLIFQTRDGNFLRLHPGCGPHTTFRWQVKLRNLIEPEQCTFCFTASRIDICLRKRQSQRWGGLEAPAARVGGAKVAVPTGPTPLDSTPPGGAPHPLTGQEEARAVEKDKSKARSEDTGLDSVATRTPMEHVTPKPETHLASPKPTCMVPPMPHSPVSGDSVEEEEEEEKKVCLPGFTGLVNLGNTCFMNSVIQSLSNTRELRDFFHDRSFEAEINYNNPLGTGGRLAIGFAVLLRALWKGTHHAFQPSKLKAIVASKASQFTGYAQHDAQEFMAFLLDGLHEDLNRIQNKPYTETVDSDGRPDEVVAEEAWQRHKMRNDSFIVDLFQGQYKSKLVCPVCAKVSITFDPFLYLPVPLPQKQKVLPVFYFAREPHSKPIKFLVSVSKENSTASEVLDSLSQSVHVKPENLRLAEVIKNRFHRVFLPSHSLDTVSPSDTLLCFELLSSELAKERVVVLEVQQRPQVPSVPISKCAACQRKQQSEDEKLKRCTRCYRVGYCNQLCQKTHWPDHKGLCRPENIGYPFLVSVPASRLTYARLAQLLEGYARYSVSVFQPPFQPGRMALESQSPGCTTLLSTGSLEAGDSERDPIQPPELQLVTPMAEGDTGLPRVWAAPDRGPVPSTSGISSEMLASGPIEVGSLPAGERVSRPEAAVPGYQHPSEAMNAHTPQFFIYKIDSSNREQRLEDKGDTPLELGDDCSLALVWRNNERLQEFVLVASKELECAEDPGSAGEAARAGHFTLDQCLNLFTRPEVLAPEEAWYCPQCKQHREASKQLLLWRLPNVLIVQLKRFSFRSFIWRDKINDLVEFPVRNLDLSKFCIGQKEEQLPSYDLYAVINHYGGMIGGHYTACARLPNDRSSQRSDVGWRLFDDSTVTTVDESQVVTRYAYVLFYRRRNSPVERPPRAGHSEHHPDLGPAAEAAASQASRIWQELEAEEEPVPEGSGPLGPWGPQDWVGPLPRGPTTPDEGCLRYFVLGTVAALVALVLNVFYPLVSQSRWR
Outline: (§1)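 Labelled DUBs from HEK293T lysate were NeutrAvidin-enriched, digested with LysC and trypsin, and run by diaPASEF LC-MS/MS. Before that, each 495 µg sample in Tris/CHAPS/IGEPAL buffer with protease inhibitors was treated in triplicate with fragment at 200 µM or vehicle for 3 h, then with Biotin-Ahx-Ub-VS at 0.5 µM final for 1 h. Values are average log2 ratios of fragment over vehicle by unpaired t-test, based on global-median-normalised Spectronaut label-free quantities from proteins with ≥2 unique peptides.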

[2] = molecular target: T2, USP22 (UniProt Q9UPT9)
T2 sequence (whole entry): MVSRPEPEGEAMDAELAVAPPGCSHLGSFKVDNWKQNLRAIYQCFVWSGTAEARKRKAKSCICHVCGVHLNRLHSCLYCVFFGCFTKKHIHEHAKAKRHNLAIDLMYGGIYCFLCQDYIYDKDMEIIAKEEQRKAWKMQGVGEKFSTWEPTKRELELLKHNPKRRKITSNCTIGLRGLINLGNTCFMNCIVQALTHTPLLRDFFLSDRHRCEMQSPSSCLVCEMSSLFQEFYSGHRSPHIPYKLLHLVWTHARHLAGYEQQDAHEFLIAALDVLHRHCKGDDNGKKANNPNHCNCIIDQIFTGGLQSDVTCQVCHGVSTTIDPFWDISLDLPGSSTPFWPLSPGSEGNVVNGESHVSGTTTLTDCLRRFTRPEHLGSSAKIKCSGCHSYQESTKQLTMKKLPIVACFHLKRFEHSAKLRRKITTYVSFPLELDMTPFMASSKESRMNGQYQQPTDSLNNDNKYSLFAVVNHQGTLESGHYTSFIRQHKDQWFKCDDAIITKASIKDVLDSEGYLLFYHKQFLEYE
Outline: as §1

[3] = molecular target: USP24 (UniProt Q9UPU5)
Sequence of USP24 (Q9UPU5 whole entry): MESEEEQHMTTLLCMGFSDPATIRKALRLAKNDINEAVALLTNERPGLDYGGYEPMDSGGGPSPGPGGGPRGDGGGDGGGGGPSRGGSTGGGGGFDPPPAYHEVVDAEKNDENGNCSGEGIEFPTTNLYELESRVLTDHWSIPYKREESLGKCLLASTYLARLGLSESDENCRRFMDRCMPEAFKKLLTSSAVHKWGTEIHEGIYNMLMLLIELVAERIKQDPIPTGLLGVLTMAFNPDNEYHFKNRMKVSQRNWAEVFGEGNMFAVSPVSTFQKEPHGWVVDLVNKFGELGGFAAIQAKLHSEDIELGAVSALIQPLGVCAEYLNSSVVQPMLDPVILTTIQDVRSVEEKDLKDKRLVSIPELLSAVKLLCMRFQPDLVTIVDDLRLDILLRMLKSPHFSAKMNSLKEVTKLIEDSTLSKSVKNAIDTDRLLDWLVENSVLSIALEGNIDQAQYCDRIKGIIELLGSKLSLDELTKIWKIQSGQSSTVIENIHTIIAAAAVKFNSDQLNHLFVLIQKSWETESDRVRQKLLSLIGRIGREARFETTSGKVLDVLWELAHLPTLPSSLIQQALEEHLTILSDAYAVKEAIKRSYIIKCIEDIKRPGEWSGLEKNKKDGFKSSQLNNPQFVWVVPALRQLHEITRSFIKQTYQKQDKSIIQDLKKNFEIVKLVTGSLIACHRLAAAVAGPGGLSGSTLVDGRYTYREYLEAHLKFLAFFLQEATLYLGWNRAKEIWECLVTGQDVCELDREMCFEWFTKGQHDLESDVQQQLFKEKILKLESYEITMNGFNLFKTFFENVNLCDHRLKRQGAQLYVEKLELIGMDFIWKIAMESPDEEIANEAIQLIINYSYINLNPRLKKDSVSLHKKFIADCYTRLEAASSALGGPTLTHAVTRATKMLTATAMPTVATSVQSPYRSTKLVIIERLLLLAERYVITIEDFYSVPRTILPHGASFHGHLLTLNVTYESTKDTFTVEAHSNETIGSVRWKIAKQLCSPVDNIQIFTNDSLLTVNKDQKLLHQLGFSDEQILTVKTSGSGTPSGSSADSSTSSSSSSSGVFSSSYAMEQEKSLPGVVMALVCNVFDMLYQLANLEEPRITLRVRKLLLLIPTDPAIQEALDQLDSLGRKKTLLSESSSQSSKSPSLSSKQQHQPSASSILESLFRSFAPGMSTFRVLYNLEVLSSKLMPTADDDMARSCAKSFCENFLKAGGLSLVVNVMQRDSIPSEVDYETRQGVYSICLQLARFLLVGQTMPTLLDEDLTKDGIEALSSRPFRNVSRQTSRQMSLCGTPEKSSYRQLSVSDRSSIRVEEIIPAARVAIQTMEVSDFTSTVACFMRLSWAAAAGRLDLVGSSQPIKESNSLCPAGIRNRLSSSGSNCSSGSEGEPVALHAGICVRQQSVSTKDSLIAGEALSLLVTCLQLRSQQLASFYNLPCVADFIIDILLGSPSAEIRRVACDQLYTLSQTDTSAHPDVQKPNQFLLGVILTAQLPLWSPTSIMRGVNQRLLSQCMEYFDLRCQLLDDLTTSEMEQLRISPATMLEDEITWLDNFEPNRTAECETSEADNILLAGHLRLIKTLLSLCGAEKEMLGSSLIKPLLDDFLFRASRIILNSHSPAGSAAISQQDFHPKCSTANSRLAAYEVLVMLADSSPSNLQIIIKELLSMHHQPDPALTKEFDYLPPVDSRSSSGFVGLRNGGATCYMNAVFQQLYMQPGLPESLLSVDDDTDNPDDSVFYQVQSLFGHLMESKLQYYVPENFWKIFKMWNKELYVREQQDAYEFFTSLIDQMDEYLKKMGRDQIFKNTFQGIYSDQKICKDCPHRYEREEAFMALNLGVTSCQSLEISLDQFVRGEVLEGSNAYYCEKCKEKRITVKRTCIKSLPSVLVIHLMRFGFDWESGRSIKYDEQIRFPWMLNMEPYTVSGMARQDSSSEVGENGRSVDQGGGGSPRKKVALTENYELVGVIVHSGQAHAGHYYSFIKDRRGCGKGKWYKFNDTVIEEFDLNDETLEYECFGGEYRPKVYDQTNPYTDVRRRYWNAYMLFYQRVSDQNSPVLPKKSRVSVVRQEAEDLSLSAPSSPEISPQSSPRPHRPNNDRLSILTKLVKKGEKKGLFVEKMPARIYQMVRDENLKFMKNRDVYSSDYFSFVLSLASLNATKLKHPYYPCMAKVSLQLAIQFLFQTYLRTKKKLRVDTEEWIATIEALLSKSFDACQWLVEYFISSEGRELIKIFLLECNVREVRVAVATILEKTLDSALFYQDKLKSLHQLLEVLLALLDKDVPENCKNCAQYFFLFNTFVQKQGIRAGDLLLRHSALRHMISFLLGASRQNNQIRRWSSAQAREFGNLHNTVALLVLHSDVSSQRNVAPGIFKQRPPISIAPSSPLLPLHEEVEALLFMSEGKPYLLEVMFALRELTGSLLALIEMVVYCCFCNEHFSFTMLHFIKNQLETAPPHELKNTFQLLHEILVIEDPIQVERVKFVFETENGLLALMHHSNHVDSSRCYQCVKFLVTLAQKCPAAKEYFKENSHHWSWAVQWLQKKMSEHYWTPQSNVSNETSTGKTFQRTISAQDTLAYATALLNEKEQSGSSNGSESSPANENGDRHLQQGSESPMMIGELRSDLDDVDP
Outline: as §1

[4] = molecular target: T3, USP25 (UniProt Q9UHP3)
T3 sequence (whole entry): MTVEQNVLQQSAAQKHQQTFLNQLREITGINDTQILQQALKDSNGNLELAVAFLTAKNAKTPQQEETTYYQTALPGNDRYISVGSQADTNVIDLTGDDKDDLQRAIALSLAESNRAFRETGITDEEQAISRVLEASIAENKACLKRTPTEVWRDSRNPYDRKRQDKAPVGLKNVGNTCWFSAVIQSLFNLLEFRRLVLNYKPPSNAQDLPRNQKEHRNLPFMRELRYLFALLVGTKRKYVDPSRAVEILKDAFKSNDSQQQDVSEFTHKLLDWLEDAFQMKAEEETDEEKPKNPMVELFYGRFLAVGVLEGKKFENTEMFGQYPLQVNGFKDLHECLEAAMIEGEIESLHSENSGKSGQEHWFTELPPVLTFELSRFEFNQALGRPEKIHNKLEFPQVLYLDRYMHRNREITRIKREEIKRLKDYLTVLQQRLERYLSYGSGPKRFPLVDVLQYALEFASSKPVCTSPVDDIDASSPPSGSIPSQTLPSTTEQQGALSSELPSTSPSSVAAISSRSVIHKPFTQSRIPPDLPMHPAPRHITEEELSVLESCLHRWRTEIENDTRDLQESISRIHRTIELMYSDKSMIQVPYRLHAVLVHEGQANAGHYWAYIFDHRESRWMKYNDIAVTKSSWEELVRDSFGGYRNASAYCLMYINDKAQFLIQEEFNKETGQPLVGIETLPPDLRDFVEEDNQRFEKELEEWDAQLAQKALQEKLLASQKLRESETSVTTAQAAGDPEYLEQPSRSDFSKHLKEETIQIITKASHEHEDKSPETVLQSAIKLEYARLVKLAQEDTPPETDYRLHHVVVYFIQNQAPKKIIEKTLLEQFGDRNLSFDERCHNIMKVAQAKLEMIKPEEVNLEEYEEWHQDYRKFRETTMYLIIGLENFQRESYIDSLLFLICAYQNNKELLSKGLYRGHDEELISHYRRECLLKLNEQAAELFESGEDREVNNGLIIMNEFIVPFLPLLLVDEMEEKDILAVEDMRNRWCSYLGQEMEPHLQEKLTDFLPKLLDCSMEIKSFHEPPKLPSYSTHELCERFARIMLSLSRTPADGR
Outline: as §1

[5] = molecular target: T4, USP28 (UniProt Q96RU2)
T4 sequence (whole entry): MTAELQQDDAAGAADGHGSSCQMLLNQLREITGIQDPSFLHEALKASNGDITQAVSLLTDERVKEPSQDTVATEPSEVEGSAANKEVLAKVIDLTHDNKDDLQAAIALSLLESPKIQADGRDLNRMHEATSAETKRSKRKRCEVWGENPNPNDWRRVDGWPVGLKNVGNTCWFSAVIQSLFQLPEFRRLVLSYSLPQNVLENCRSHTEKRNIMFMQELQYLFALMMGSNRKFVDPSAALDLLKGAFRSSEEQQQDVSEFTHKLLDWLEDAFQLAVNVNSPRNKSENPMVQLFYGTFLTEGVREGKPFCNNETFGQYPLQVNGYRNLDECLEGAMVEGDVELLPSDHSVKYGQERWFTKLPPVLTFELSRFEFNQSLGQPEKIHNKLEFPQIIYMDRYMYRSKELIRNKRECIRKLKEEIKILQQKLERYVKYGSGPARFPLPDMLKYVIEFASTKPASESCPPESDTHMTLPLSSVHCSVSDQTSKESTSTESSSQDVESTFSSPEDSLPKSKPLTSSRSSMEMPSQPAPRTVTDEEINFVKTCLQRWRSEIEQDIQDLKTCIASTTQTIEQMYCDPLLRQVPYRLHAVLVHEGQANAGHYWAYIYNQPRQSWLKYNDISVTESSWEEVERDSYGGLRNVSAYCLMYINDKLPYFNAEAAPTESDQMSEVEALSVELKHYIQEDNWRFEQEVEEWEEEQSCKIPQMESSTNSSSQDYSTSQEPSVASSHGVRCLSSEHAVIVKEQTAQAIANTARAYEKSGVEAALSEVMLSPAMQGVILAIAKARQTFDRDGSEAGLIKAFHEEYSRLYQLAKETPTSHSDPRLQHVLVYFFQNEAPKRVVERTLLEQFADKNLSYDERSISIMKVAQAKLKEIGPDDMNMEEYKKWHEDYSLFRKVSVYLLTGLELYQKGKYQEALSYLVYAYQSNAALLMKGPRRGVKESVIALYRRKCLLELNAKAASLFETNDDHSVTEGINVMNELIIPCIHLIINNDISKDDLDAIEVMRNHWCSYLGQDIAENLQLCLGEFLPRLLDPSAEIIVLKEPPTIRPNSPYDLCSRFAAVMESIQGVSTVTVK
Outline: as §1

Measured: log2 ratio of Biotin-Ahx-Ub-VS probe labelling

CNC(=O)Cn1cc(NC(=O)CCl)cn1
inactive: [1] -0.0937 | [2] -0.0499 | [3] -0.146 | [4] -0.172 | [5] -0.486
